Assay results as given in PubChem BioAssay (Tox21).
Results filed as inconclusive are left out. Activity calls are given as the source filed them. The call rests on the fitted dose curve.

Tests used:
[1] = biological target: Acetylcholinesterase (Homo sapiens) (UniProt P22303); test: Acetylcholinesterase (AChE) small molecule antagonists: colormetric cell-based qHTS assay (AID 1347395); further: nearly all actives have a fitted effect of over 30% in size; further: potency means the concentration at half of the fitted maximal effect
Sequence of Acetylcholinesterase (Homo sapiens) (P22303 whole entry, looked up): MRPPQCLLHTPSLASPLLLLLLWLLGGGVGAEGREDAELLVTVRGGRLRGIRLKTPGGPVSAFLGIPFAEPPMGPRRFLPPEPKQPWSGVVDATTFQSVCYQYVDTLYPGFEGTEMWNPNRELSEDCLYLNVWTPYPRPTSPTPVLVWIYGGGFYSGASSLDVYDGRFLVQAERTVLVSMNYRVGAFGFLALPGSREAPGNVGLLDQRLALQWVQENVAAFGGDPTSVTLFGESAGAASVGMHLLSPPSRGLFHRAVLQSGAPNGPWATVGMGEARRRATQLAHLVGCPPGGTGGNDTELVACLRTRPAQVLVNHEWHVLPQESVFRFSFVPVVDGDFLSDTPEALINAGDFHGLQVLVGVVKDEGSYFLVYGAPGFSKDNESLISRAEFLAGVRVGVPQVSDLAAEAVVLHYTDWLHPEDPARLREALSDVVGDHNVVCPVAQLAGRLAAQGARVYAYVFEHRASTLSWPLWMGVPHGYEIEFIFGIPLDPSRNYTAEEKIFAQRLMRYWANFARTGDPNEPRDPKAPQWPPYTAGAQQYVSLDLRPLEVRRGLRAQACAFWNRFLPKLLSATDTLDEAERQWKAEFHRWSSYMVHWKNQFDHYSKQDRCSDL
Outline: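 Endogenous AChE of human neuroblastoma SH-SY5Y cells was measured with an Ellman-type DTNB/acetylthiocholine mix. Compound pretreatment lasted 30 min at 37 C; substrate reaction ran 90 min at 37 C.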

[2] = biological target: Acetylcholinesterase (Homo sapiens) (UniProt P22303); test: Acetylcholinesterase (AChE) small molecule antagonists: enzyme-based qHTS assay (AID 1347397); details: Potency: AChE enzyme activity inhibition; outcome: AChE enzyme activity inhibition; further: nearly all actives have a fitted effect of over 55% in size
Outline: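 Tox21 library chemicals are tested in qHTS format against recombinant human AChE. The enzyme, dispensed at 50 mU/mL, sits with compound for 30 min at room temperature. A DTNB–acetylthiocholine cocktail follows, and colour is read after 10 min.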

[3] = biological target: Acetylcholinesterase (Homo sapiens) (UniProt P22303); test: Acetylcholinesterase (AChE) small molecule antagonists: fluorescence cell-based qHTS assay (AID 1347398); details: Potency: AChE activity; outcome: AChE activity; further: nearly all actives have a fitted effect of over 50% in size
Outline: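 Cellular AChE inhibition: SH-SY5Y cells treated with test chemical for 30 min at 37 C, then acetylthiocholine hydrolysis followed over 40 min at room temperature via thiocholine-reactive Thiolite Green fluorescence (490/520 nm).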

[4] = biological target: Acetylcholinesterase (Homo sapiens) (UniProt P22303); test: Acetylcholinesterase (AChE) small molecule antagonists: enzyme-based qHTS assay with human liver microsomes (AID 1347399); details: Potency: qHTS inhibition; outcome: qHTS inhibition; further: nearly all actives have a fitted effect of over 60% in size
Outline: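 Recombinant human AChE (50 mU/mL in the enzyme mix) and human liver microsomes (0.25 mg/mL final) were preincubated with compound and NADPH (0.25 mg/mL final) for 30 min at 37 C. Acetylthiocholine/DTNB was then added; thiocholine was read colorimetrically after 10 min at room temperature.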
On the % scale 0 is the no-effect control and ±100 the full control effect.

C=C(C)C(=O)OCCC[Si](Cl)(Cl)Cl
inactive: Potency [1] | Potency [2] | Potency [3] | Potency [4]

CC(C)c1ccc2oc3nc(N)c(C(=O)O)cc3c(=O)c2c1
inactive: Potency [1] | Potency [2] | Potency [3] | Potency [4]

N[C@H]1C(O)O[C@H](CO)[C@@H](O)[C@@H]1O (stereo partly specified)
inactive: Potency [1] | Potency [2] | Potency [3] | Potency [4]

Cc1ccc2c(Br)cc(Br)c(O)c2n1
inactive: Potency [1] | Potency [2] | Potency [3] | Potency [4]

O=C(N[C@@H](c1ccccc1)[C@@H]1CCCCN1)c1cccc(C(F)(F)F)c1Cl
inactive: Potency [1] | Potency [2] | Potency [3] | Potency [4]

CCCCOCCCC
inactive: Potency [1] | Potency [2] | Potency [3] | Potency [4]

CCCCc1ccc2nc(NC(=O)OC)[nH]c2c1
inactive: Potency [1] | Potency [2] | Potency [3] | Potency [4]

N#Cc1ccc(C(c2ccc(C#N)cc2)n2cncn2)cc1
inactive: Potency [1] | Potency [2] | Potency [3] | Potency [4]

CCN(CC)C(C)=O
inactive: Potency [1] | Potency [2] | Potency [3] | Potency [4]

C=CC/C=C/C/C=C/C/C=C/C
inactive: Potency [1] | Potency [2] | Potency [3] | Potency [4]

CC(C)Cn1cnc2c(N)nc3ccccc3c21
inactive: activity, negative = inhibition [1] -1.3% [at 23.6 µM] | activity change, negative = inhibition [2] -0.415% [at 23.6 µM] | activity change, negative = inhibition [3] -8.86% [at 23.8 µM] | activity change, negative = inhibition [4] 1.68% [at 23.6 µM]

N#Cc1ccc(C2CCCc3cncn32)cc1 (stereo unspecified)
inactive: Potency [1] | Potency [2] | Potency [3] | Potency [4]

O=C(Cl)c1cccc([N+](=O)[O-])c1
inactive: Potency [1] | Potency [2] | Potency [3] | Potency [4]

CC(=O)NC1(c2cccc(F)c2)CCN(CC[C@@]2(c3ccc(Cl)c(Cl)c3)CN(c3ccccc3)C(=O)CO2)CC1
inactive: Potency [1] | Potency [2] | Potency [3] | Potency [4]

CC1=NN(c2ccc(S(=O)(=O)O)cc2)C(=O)C1N=Nc1ccccc1 (stereo unspecified)
inactive: Potency [1] | Potency [2] | Potency [3] | Potency [4]

CNC(=O)C(c1ccccc1)c1ccccc1
inactive: Potency [1] | Potency [2] | Potency [3] | Potency [4]

CCN(C(=O)N(CC)c1ccccc1)c1ccccc1
inactive: Potency [1] | Potency [2] | Potency [3] | Potency [4]

CCC(C)(Oc1ccc(C2(c3ccc(OC(C)(CC)C(=O)O)cc3)CCCCC2)cc1)C(=O)O (stereo unspecified)
inactive: Potency [1] | Potency [2] | Potency [3] | Potency [4]

Oc1ccc(-c2ccc(O)cc2)cc1
inactive: Potency [1] | Potency [2] | Potency [3] | Potency [4]

C[C@@H]1CN(c2c(F)c(F)c3c(=O)c(C(=O)O)cn(C4CC4)c3c2F)C[C@H](C)N1
inactive: activity, negative = inhibition [1] -2.8% [at 23.6 µM] | activity change, negative = inhibition [2] -0.831% [at 23.6 µM] | activity change, negative = inhibition [3] 0.907% [at 23.8 µM] | activity change, negative = inhibition [4] -1.43% [at 23.6 µM]

O=C1OC(=O)c2cc([N+](=O)[O-])ccc21
inactive: Potency [1] | Potency [2] | Potency [3] | Potency [4]

Clc1cc(Cl)cc(Cl)c1
inactive: Potency [1] | Potency [2] | Potency [3] | Potency [4]

O=C(O)c1ccccc1-c1ccc(C(F)(F)F)cc1
inactive: Potency [1] | Potency [2] | Potency [3] | Potency [4]

COC(=O)c1ccc(NC(C)=O)cc1OC
inactive: Potency [1] | Potency [2] | Potency [3] | Potency [4]

COC(OC)(C(=O)c1ccccc1)c1ccccc1
inactive: Potency [1] | Potency [2] | Potency [3] | Potency [4]

CC(C)[C@H]1CC[C@H](C)C[C@@H]1O
inactive: Potency [1] | Potency [2] | Potency [3] | Potency [4]

CCCCCCCCCCCCCCN(CCO)CCO
inactive: Potency [1] | Potency [2] | Potency [4]

Cc1nccn1-c1ccc(Sc2cccc(C3(C(N)=O)CCOCC3)c2)cc1
inactive: outcome [1] | outcome [2] | outcome [4]

CC(=O)[C@]1(O)Cc2c(O)c3c(c(O)c2[C@@H](O[C@H]2C[C@H](N)[C@H](O)[C@H](C)O2)C1)C(=O)c1ccccc1C3=O
inactive: Potency [2] | Potency [4]
active: Potency [1] 17.4 µM

CC(C)NCC(O)c1ccc2ccccc2c1 (stereo unspecified)
inactive: Potency [1] | Potency [2] | Potency [4]

COc1cc(NC(C)CCCN)c2ncccc2c1 (stereo unspecified)
inactive: Potency [1] | Potency [2] | Potency [4]

O=C(CCN1CCN2CCCC2C1)N1c2ccccc2Sc2ccc(Cl)cc21 (stereo unspecified)
inactive: activity, negative = inhibition [1] 0% [at 23.6 µM] | activity change, negative = inhibition [2] 0.831% [at 23.6 µM] | activity change, negative = inhibition [4] 1.34% [at 23.6 µM]

Cc1c(N)cccc1Cl
inactive: Potency [1] | Potency [2] | Potency [4]

NC(=O)c1ncn([C@@H]2O[C@H](CO)[C@@H](O)[C@H]2O)c1O
inactive: Potency [1] | Potency [2] | Potency [4]

CN(C(=O)c1c(O)c2ccccc2n(C)c1=O)c1ccccc1
inactive: Potency [1] | Potency [2] | Potency [4]
